CtBP-E1A inh: qHTS Assay for Inhibitors of the CtBP/E1A Interaction; actives 0.49% (n = 340,000); CtBP / adenovirus E1A interaction (AlphaScreen); activity change, % (no concentration beside the values); AlphaScreen GST-E1A/His-CtBP binding, 1536-well; hits give low values; in the data active means activity change below about -65%; inconclusive means mostly about -30% to -63%; further: on the % scale 0 is the no-effect control and ±100 the full control effect
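GST-E1A and His-tagged CtBP (125 nM each as 5X stock) were preincubated with pin-transferred compound for 2 h at 37 °C in the dark, then glutathione donor and nickel acceptor beads were added for 1 h before AlphaScreen reading.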
Six1-Eya2 inh: qHTS Assay for Inhibitors of the Six1/Eya2 Interaction. AlphaScreen GST-Six1/His-Eya2 binding, biochemical; hits give low values. activity change, % (no concentration beside the values). actives 0.56% (n = 360,000). AID 651725, 2012; in the data active means activity change below about -65%; inconclusive means mostly about -30% to -63%; further: on the % scale 0 is the no-effect control and ±100 the full control effect
Target sequence (O00167 whole entry, looked up): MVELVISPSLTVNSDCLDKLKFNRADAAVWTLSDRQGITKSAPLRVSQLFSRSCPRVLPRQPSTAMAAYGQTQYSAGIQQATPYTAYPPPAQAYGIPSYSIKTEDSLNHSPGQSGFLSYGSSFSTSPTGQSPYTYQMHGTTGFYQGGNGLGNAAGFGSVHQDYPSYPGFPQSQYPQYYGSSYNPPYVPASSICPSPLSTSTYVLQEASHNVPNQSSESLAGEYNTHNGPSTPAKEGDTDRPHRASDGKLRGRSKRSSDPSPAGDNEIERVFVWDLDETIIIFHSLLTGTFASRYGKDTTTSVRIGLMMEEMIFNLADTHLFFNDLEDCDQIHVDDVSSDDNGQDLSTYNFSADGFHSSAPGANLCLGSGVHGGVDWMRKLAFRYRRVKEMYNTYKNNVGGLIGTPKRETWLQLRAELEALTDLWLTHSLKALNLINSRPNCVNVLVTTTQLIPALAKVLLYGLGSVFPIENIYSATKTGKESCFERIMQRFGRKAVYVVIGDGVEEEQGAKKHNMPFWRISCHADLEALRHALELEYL
Target sequence (Q15475 whole entry, looked up): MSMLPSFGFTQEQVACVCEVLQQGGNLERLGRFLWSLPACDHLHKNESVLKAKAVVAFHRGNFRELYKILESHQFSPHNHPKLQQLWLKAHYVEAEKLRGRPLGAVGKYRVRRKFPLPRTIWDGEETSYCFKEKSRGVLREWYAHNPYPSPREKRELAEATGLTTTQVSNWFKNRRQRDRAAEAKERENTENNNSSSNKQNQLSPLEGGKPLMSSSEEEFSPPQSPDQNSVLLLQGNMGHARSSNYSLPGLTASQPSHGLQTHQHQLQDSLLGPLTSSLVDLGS
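GST-Six1 + His-Eya2 (5X stock: 250/500 nM); Tris pH 8.0, 300 mM NaCl, 0.05% BSA, 0.02% Tween 20; GSH donor/Ni acceptor beads; 1 h 37 °C dark; AlphaScreen readout.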
S2 tox: Viability Counterscreen for Primary qHTS for Inhibitors of ATXN expression; S2 cells (HEK-293 line with an ATXN2-luciferase reporter) viability, CellTiter-Fluor protease fluorescence, 24 h; Potency, µM (doses to about 56.7 µM), usual class: cytotoxic; actives 0.49% (n = 400,000); further: potency means the concentration at half of the fitted maximal effect; nearly all actives have a fitted effect of over 40% in size
HepG2 tox-1: qHTS for Inhibitors of TGF-b: Cytotox Counterscreen; HepG2 CAGA-GFP viability, ATP luminescence, 18 h; actives 0.76% (n = 410,000); AID 588856, 2011; Potency, µM (highest dose often 46.1 µM), for the others: at the highest dose activity change, negative = cytotoxicity, usual class: cytotoxic; further: potency means the concentration at half of the fitted maximal effect
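CellTiter-Glo luminescence gave cytotoxicity after 18 hours at 37 degrees C. The cells were HepG2 CAGA-GFP in 1% FBS DMEM, stimulated with 500 pg/mL TGF-beta after compound addition. %Activity was normalised to no-cell wells (complete cell-killing) and DMSO (no toxicity), and curves were fitted and classified.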
ATXN2 expr inh: Primary qHTS for Inhibitors of ATXN expression | Potency, µM (top dose mostly 57 µM), for inactives: at the highest dose activity change, negative = inhibition, actives largely listed as inhibitors | actives 0.72% (n = 360,000) | HEK-293 ATXN2-luciferase reporter, luminescence, 24 h; further: potency means the concentration at half of the fitted maximal effect; on the % scale 0 is the no-effect control and ±100 the full control effect; nearly all actives have a fitted effect of over 55% in size
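ATXN2-luciferase reporter cells (luciferase flanked by upstream and downstream ATXN2 gene portions) were treated 24 h at 37 °C with compounds at up to 57 uM. SteadyGlo luminescence gave expression; GF-AFC fluorescence gave viability.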
TGFb inhibitor: qHTS for Inhibitors of TGF-b; actives 1.2% (n = 410,000); Potency, µM (series often up to 46.1 µM), for the others: at the highest dose activity, negative = inhibition, usual class: inhibitors; HepG2 CAGA-GFP TGF-b/SMAD3 reporter, GFP fluorescence, 18 h; TGF-beta stimulated, 500 pg/mL final; AID 588855, 2011; further: potency means the concentration at half of the fitted maximal effect; on the % scale 0 is the no-effect control and ±100 the full control effect; nearly all actives have a fitted effect of over 65% in size
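Cell-based qHTS in HEPG2 carrying a CAGA-GFP Smad reporter; compounds added before 500 pg/mL final TGF-beta, 18 h incubation at 37 degrees C, GFP fluorescence quantified per cell by imaging cytometry.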
TGFb confirm: qHTS for Inhibitors of TGF-b: Confirmation of Cherry Picks | shares compounds with TGFb inhibitor | HepG2 CAGA-GFP TGF-b reporter, GFP fluorescence, 18 h; cells stimulated with TGF-beta, 500 pg/mL | Potency, µM (doses to about 46.1 µM), inactives show at the highest dose activity, negative = inhibition, actives largely listed as inhibitors | actives 63% (n = 1,600) | AID 720534, 2013; further: potency means the concentration at half of the fitted maximal effect; on the % scale 0 is the no-effect control and ±100 the full control effect; nearly all actives have a fitted effect of over 65% in size
HepG2 tox-2: qHTS for Inhibitors of TGF-b: Cytotox Counterscreen for Cherry Picks; actives 27% (n = 1,600); AID 720535, 2013; shares compounds with TGFb inhibitor; Potency, µM (series often up to 46.1 µM), for inactives: top-dose activity, negative = cytotoxicity, actives largely listed as inhibitors; HepG2 CAGA-GFP viability, ATP luminescence, 18 h; cells stimulated with TGF-beta, 500 pg/mL; further: potency means the concentration at half of the fitted maximal effect; on the % scale 0 is the no-effect control and ±100 the full control effect; nearly all actives have a fitted effect of over 70% in size
TGFb CCL64 inh: qHTS for Inhibitors of TGF-b: CCL64 Cells Orthogonal Assay for Cherry Picks; CCL64 CAGA-GFP reporter, TGF-b stimulated, GFP fluorescence, 18 h; Potency, µM (top dose mostly 46.1 µM), for the others: at the top dose activity, negative = inhibition, hits mostly inhibitors; AID 720536, 2013; actives 41% (n = 1,600); shares compounds with TGFb inhibitor; further: potency means the concentration at half of the fitted maximal effect; nearly all actives have a fitted effect of over 65% in size
TGFb COP inh: qHTS for Inhibitors of TGF-b: Hit Validation in HepG2 Cells using COP promoter | shares compounds with TGFb inhibitor | Potency, µM (series often up to 46.1 µM), inactives show top-dose activity, negative = inhibition, most hits filed as inhibitors | HepG2 COP-GFP TGF-b reporter, GFP fluorescence, 18 h; cells stimulated by added recombinant TGF-beta | actives 3% (n = 1,600); further: potency means the concentration at half of the fitted maximal effect; nearly all actives have a fitted effect of over 70% in size
An asterisk follows results filed as active; i = inactive; ? = inconclusive; nt = no result shown. An excerpt weighted towards active compounds, which were near 2.8% of everything screened. Unless noted, the call rests on the fitted dose curve; in most records, active means well fitted curve in the direction sought with a large enough effect; inconclusive means small, poorly fitted or top-dose-only effect, or another doubt; inactive means no such curve, though single readings can be large; an effect the other way counts as inactive or inconclusive.

SMILES	CtBP-E1A inh	Six1-Eya2 inh	S2 tox	HepG2 tox-1	ATXN2 expr inh	TGFb inhibitor	TGFb confirm	HepG2 tox-2	TGFb CCL64 inh	TGFb COP inh
C=CCC[C@@H](Cc1ccc(F)cc1)C(=O)OC[C@@H](NC(=O)[C@@H](CC=C)CC(=O)N(CCO)Cc1ccccc1)c1ccccc1	-2.9	-9.6	?	-19.7%	?	11.2µM*	14.6µM*	-25.5%	?	-7.2%
Cc1cccc(N2CCN(C(=O)c3ccc(S(=O)(=O)N(C)c4ccccc4)cc3)CC2)c1C	-4.7	-12.0	i	-2.5%	-19.8%	5.62µM*	9.2µM*	-20.5%	?	20.1%
Cc1cccc(/C=N/Nc2cc(N3CCOCC3)nc(N3CCOCC3)n2)c1	0.8	8.9	i	-42.6%	-39.4%	12.5%	nt	nt	nt	nt
CC(=O)O[C@H]1C[C@@H]2CC[C@@H]3[C@H](CC[C@@]4(C)[C@H]3C[C@H](N3CC[N+](C)(C)CC3)[C@@H]4OC(C)=O)[C@@]2(C)C[C@@H]1N1CC[N+](C)(C)CC1	nt	nt	i	nt	nt	nt	nt	nt	nt	nt
COc1cc(=O)n2c(c1C(=O)NC(C)c1ccco1)CCN(C(=O)c1cc(C)cc(C)c1)CC2 (stereo not drawn)	nt	nt	i	nt	nt	nt	nt	nt	nt	nt
Cc1oc(-c2ccccc2NC(=O)c2ccsc2)nc1CN(C)Cc1ccc2c(c1)CCCN2C	nt	nt	i	nt	nt	nt	nt	nt	nt	nt
CCCCN(CCCC)C(C(N)=O)c1ccc(OC)cc1 (stereo not drawn)	nt	nt	i	nt	7.3%	nt	nt	nt	nt	nt
NC(=S)N/N=C\c1c(OCc2ccccc2Cl)ccc2ccccc12	-7.9	-25.0	i	-5.1%	?	6.31µM*	5.8µM*	?	8.2µM*	34.3%
CC(C)N(C(=O)[C@H]1C[C@H](CC(=O)NCC23CC4CC(CC(C4)C2)C3)C(=O)N2CCc3c([nH]c4ccc(Cl)cc34)[C@]12C)C(C)C	3.2	1.6	?	-75.7%	?	8.91µM*	11.6µM*	?	13µM*	53.0%
O=C(NCC1(N2CCOCC2)CCCC1)c1cnn(-c2ncc3c(n2)-c2ccccc2CC3)c1C1CC1	nt	nt	i	nt	nt	nt	nt	nt	nt	nt
Cc1nc(C(=O)NCC(=O)O)c(O)c2ccc(Oc3ccccc3)cc12	nt	nt	nt	nt	22.6%	nt	nt	nt	nt	nt
O=c1cc(NS(=O)(=O)c2ccccc2)nc(SCc2ccc(Cl)cc2)[nH]1	-2.1	3.0	?	-49.8%	3.1%	3.98µM*	?	-23.9%	18.4µM*	4.2%
CC1=C(C(=O)N(C(C)C)C(C)C)CC(CC(=O)NC2CC2)C(=O)N1CCC1=CCCCC1 (stereo not drawn)	2.0	5.7	i	-48.7%	2.1%	-3.9%	nt	nt	nt	nt
Cc1ccc(-c2ccc3c(c2)O[C@H](CN(C)C(=O)Nc2ccc(C(F)(F)F)cc2)[C@H](C)CN([C@H](C)CO)S3(=O)=O)cc1	0.0	3.3	?	-13.7%	0.0%	22.4µM*	18.4µM*	?	?	46.5%
Cc1cc(Nc2ccccc2)nc(NCc2ccccc2)n1	-0.3	5.8	i	-55.2%	?	10µM*	3.7%	?	14.6µM*	63.2%
Cc1ccc2c(c1)cc(CN(C)Cc1nc(C)cs1)c(=O)n2C	nt	nt	i	nt	nt	nt	nt	nt	nt	nt
CCOc1ccc(NC(=O)CSc2ncc(-c3ccc(F)cc3)n2Cc2ccco2)cc1	0.0	-19.5	i	-24.7%	-23.8%	15.8µM*	25.9µM*	?	?	38.7%
CCn1c2ccccc2c2cc(/C=N/NC(=O)c3ccc(O)cc3)ccc21	1.0	-23.6	i	10.2%	?	?	nt	nt	nt	nt
O=[N+]([O-])c1ccc2ncnc(N3CCN(Cc4ccc5c(c4)OCO5)CC3)c2c1	nt	-8.5	?	-17.1%	nt	-3.8%	nt	nt	nt	nt
COc1ccc(C(=O)Nn2c(SCC(=O)NC3CCCCC3)nc3ccccc3c2=O)cc1	-27.1	-14.5	i	-22.8%	?	8.6%	nt	nt	nt	nt
CCC(=O)NC(c1ccc(OC)cc1)c1cc(Cl)c2cccnc2c1O (stereo not drawn)	?	?	i	-31.9%	?	7.94µM*	-24.0%	?	8.2µM*	21.3%
CCc1ccc(NC(=O)COc2ccc(/C=C(/C#N)c3nc4ccccc4[nH]3)cc2OC)cc1	-15.6	6.0	nt	-82.2%	4.47µM*	2.24µM*	?	?	13.8%	0.2%
COc1cccc(/C=N/Nc2ccc([N+](=O)[O-])cn2)c1O	171.3	725.4	?	i	8.91µM*	0.794µM*	1.64µM*	?	?	22.7%
COCC1CCCN(Cc2ccc3c(c2)CN(C(=O)c2ccc(-c4ccc(C)o4)cc2)CCO3)C1 (stereo not drawn)	nt	nt	i	nt	nt	nt	nt	nt	nt	nt
C=CCNc1ncnc2c1ncn2C1OC(CO)C(O)C1O (stereo not drawn)	7.0	11.5	i	7.94µM*	-6.5%	10µM*	10.3µM*	?	-18.2%	28.3%
O=S(=O)(Nc1ccc(C(O)(C(F)(F)F)C(F)(F)F)cc1)c1cccc2cccnc12	0.5	2.0	?	-30.4%	?	17.8µM*	14.6µM*	-20.5%	-24.7%	39.5%
O=C(O)CCNc1cc(N2CCc3ccccc3CC2)nc(-c2ccccn2)n1	nt	nt	nt	nt	-20.8%	nt	nt	nt	nt	nt
